In PubChem BioAssay:
Calls of active or inactive are those of the source.

Columns and labels:
[1] = binders of probe aFSTL3 on microarray, primary screen, stem cell growth factor project, biochemical, small-molecule microarray, fluorescence 635/667 (AID 1064); conditions: higher = more signal;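 note: measures binding of the biotinylated anti-FSTL3 antibody to printed compounds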
[2] = binders from COS7 lysate, DM2A8 probe, primary screen, torsin A project, cell lysate, small-molecule microarray, fluorescence 635/667 (AID 1065); conditions: higher = more signal, COS7 lysate expressing mutant human TOR1A
[3] = binders of probe aFGF2 on microarray, primary screen, stem cell growth factor project, biochemical, small-molecule microarray, fluorescence 635/667 (AID 1067); conditions: higher = more signal;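 note: measures binding of biotinylated aFGF2 protein to printed compounds on slides; z-score merges feature fluorescence and signal-to-noise across triplicate slides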
[4] = binders of probe aFGF10 on microarray, primary screen, stem cell growth factor project, biochemical, small-molecule microarray, fluorescence 635/667 (AID 1071); conditions: higher = more signal;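 note: score merges 667 nm spot intensity and signal to noise from triplicate slides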
[5] = target: Neurogenic locus notch homolog protein 2 (Homo sapiens) (UniProt Q04721); assay: Notch2 binders on small-molecule microarrays, primary screen, biochemical, small-molecule microarray, 635 nm fluorescence, stem cell growth factors (AID 1073); conditions: Notch2 binding, higher = more signal
[6] = target: Pro-neuregulin-1, membrane-bound isoform (Homo sapiens) (UniProt Q02297); assay: NRG1 binders on small-molecule microarrays, primary screen, psychiatric disease protein project, biochemical, small-molecule microarray, fluorescence 635/667 (AID 1075); conditions: NRG1 binding, 635 nm fluorescence, higher = more signal;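 note: score combines 667 nm spot fluorescence with signal to noise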
[7] = system: Neuregulin-1 EGF-like domain; assay: binders of neuregulin-1 EGF-like domain, primary screen, biochemical, small-molecule microarray, 635 nm fluorescence (AID 1081); conditions: small-molecule microarray binding, higher = more signal;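 note: binding of the protein to compounds printed on small-molecule microarray slides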
[8] = FRG1 promoter luciferase signal modulators, primary screen, FRG1 inhibition for FSHD, cell-based, C2C12 myotubes, firefly/Renilla luciferase, luminescence (AID 1084); conditions: higher = more signal, called active from +8 up or from −8 down
[9] = binders of probe aFST on microarray, primary screen, stem cell growth factor project, biochemical, small-molecule microarray, fluorescence 635/667 (AID 1086); conditions: higher = more signal;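 note: score merges 667 nm fluorescence with signal-to-noise of each printed compound spot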
[10] = binders of probe aHhip on microarray, primary screen, stem cell growth factor project, biochemical, small-molecule microarray, fluorescence 635/667 (AID 1087); conditions: higher = more signal;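 note: score merges spot fluorescence at 667nm with spot signal to noise ratio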

Chain of Pro-neuregulin-1, membrane-bound isoform (Homo sapiens) (Q02297 whole entry, looked up, the tested form may be a part, canonical isoform): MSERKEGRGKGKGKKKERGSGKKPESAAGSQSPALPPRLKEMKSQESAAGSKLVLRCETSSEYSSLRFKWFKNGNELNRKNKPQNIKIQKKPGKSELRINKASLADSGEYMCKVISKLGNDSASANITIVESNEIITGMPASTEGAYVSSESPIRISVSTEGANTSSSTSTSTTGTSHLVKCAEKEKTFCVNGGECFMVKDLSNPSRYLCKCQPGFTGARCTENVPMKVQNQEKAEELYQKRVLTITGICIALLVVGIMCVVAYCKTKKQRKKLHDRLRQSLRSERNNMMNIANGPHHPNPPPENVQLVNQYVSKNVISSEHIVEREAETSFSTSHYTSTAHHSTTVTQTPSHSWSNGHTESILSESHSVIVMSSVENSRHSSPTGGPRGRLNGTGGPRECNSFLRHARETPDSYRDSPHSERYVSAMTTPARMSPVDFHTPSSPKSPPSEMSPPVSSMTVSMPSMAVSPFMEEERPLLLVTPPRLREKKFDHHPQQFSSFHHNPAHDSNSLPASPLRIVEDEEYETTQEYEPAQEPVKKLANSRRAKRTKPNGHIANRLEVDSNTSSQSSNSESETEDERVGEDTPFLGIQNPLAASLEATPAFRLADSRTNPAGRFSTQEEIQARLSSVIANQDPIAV
Chain of Neurogenic locus notch homolog protein 2 (Homo sapiens) (Q04721 whole entry, looked up, canonical isoform): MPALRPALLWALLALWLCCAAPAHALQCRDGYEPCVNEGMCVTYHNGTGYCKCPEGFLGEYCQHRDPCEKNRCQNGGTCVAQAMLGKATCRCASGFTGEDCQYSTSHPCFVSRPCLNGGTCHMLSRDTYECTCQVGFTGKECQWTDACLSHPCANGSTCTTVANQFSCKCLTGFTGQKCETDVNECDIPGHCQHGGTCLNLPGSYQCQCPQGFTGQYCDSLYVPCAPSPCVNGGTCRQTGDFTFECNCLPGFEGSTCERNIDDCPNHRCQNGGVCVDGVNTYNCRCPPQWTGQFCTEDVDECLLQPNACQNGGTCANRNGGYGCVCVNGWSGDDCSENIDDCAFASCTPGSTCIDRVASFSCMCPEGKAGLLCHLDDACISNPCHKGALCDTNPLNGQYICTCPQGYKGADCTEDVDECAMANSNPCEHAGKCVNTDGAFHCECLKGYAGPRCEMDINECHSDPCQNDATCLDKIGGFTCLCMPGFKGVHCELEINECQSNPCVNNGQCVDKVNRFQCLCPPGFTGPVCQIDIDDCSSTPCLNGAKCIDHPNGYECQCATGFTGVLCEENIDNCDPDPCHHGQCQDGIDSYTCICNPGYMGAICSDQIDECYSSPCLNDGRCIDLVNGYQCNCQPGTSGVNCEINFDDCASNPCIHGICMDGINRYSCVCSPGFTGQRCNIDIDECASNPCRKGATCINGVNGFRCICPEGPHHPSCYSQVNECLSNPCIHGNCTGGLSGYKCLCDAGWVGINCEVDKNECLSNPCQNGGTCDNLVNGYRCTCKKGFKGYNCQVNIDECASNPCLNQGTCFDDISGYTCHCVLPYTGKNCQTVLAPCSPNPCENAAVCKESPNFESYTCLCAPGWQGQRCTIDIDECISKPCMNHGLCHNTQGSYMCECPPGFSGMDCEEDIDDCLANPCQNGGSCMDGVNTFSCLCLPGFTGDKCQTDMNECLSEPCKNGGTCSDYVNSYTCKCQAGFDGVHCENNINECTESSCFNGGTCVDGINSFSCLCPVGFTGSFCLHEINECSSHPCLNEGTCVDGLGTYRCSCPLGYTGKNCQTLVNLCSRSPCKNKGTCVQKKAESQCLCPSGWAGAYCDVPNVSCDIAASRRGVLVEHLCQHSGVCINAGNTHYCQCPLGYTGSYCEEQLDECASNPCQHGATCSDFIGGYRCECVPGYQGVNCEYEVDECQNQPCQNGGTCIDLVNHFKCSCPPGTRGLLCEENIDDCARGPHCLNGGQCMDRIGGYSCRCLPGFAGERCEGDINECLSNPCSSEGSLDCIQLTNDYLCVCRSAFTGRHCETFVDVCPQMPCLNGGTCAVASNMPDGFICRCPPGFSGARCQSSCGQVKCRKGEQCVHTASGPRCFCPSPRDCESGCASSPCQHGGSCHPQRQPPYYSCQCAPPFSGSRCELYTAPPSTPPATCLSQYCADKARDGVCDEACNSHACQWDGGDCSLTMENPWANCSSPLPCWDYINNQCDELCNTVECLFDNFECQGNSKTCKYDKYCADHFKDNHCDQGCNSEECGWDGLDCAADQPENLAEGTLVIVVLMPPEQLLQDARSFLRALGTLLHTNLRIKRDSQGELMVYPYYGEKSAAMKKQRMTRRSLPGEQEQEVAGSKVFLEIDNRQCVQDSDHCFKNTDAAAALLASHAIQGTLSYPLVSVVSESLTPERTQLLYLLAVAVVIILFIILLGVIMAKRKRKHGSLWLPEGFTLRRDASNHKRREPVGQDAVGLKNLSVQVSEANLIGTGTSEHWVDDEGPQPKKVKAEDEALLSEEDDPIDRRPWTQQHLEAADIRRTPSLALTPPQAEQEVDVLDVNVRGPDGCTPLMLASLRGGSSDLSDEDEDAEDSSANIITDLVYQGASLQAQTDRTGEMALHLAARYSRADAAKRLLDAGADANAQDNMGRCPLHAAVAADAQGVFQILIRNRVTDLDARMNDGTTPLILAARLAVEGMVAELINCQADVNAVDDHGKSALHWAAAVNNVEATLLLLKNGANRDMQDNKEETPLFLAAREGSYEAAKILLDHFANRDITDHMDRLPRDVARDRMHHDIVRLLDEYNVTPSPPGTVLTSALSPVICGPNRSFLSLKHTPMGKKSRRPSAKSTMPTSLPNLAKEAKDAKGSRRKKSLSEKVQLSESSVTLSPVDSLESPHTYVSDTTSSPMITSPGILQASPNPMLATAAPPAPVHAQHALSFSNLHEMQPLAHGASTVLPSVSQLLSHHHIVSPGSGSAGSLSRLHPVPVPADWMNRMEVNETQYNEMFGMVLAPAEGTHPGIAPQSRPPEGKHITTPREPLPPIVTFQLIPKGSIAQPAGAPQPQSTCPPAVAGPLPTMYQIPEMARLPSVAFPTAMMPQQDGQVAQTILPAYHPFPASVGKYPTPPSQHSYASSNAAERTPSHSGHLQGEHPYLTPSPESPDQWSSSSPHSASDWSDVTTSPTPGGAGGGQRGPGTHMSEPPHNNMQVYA

| SMILES | composite z-score [1] | composite z-score [2] | composite z-score [3] | composite z-score [4] | composite z-score [5] | composite z-score [6] | composite z-score [7] | z-score [8] | composite z-score [9] | composite z-score [10] |
| --- | --- | --- | --- | --- | --- | --- | --- | --- | --- | --- |
| COC(=O)[C@@]1(Cc2ccc(OC)cc2)[C@H]2c3cc(C(=O)N4CCCC4)n(Cc4ccsc4Br)c3C[C@H]2CN1C(=O)c1ccccc1 | 0.588 | -0.594 | -0.1 | 0.188 | 1.6 | 1.68 | 1.08 | 3.4 (inactive) | 1.37 | -0.367 |
| COC(=O)c1c(CC[C@@H](CO)NC(=O)N2CCC[C@H]2Cn2cc(-c3ccccn3)nn2)oc(C(C)=O)c1C(=O)OC | -0.508 | -0.0298 | -0.1 | 0.639 | -0.357 | 0.963 | 0.808 | 0.634 (inactive) | -0.0939 | -0.0427 |
| CCOC(=O)C[C@H]1[C@H](OC(=O)Cc2ccc3c(c2)OCO3)[C@@H](NC(=O)c2ccc(-c3ccccc3)cc2)c2cc(OCCCO)ccc2N1C(=O)Cc1ccc(OC)cc1 | -0.429 | 0.816 | -0.0636 | 0.412 | 0.819 | 0.337 | 0.269 | -3.25 (inactive) | 0.339 | -0.415 |
| COc1ccc(CCN2C(=O)[C@@]3(Cc4ccccc42)c2ccccc2C(=O)N(Cc2ccccc2C(F)(F)F)[C@H]3c2ccc(CO)cc2)cc1 | -0.402 | -0.0678 | -0.128 | -0.106 | -0.112 | -0.112 | 0.791 | 0.453 (inactive) | -0.256 | -0.0994 |
| CCCCCN1CC=CC23O[C@@H]4/C=C\CCCOC(=O)C4[C@H]2C(=O)N(C(CO)C(C)C)[C@@H]3C1=O (stereo not given in full) | -0.101 | -0.856 | -0.103 | -0.106 | -0.65 | -0.583 | 1.52 | -0.196 (inactive) | -0.384 | 0.0854 |
| O=C1NC(=O)C2C1C=CC(C(O)c1ccccc1)N2Nc1ccc(Cl)cc1Cl (stereo not given) | -0.324 | 0.299 | 0.162 | 0.803 | 1.54 | 1.37 | 1.15 | -1.44 (inactive) | 1.32 | -0.156 |
| C=CCOC(=O)[C@@H]1[C@H]2C(=O)O[C@H](c3ccccc3)[C@H](c3ccccc3)N2[C@H](c2ccc(OCCOC(=O)[C@@H]3C[C@@H]4C(=O)N5CCC[C@H]5C(=O)N4[C@@H]3c3ccc(O)cc3)cc2)[C@@]12C(=O)Nc1ccc(I)cc12 | -0.354 | -0.0315 | -0.0958 | 0.235 | 0.666 | 0.596 | 1.19 | -0.804 (inactive) | 0.965 | -0.069 |
| CCCCCCC#C[Si](O[C@H](c1ccccc1)c1cn([C@H](CO)Cc2ccccc2)nn1)(C(C)C)C(C)C | -0.206 | 0.0423 | -0.142 | 0.296 | -0.39 | -0.138 | 1 | -0.334 (inactive) | -0.682 | -0.0324 |
| [N-]=[N+]=NCc1ccccc1C[C@]1(C(=O)N2CCOCC2)N=C(c2ccc(OCCCO)cc2)O[C@H]1c1ccccc1N=[N+]=[N-] | 0.0631 | 1.43 | 0.136 | 1.12 | 1.55 | 0.872 | 1.29 | -0.395 (inactive) | 2.05 | 0.259 |
| C=CCNC(=O)[C@H]1[C@@H]2C(=O)O[C@@H](c3ccccc3)[C@@H](c3ccccc3)N2[C@@H](c2ccc(OCCO)cc2)[C@]12C(=O)N(C(=O)OCCOC)c1ccccc12 | -0.268 | 0.847 | 0.0732 | 0.591 | 1.45 | 1.53 | 1.38 | -2.56 (inactive) | 0.854 | 0.251 |
| C=C(CCCC)C(=O)CC[C@H](OC(C)=O)c1cccc(OCCO)c1 | 0.137 | -0.475 | -0.148 | -0.177 | -1.47 | -0.331 | -0.159 | 0.818 (inactive) | -0.463 | -0.137 |
| C=CC[C@]12N=C(c3ccc(OCCCO)cc3)O[C@H]1c1ccccc1N(Cc1ccccc1)C2=O | 1.67 | 0.473 | -0.0316 | -0.138 | 0.877 | 0.138 | 0.774 | -2.33 (inactive) | 0.625 | 0.0176 |
| COc1ccc(C#Cc2ccc3c(c2)[C@]2(C(=O)N3)[C@H](c3ccccc3OCCO)N3[C@H](c4ccccc4)[C@H](c4ccccc4)OC(=O)[C@H]3[C@@H]2C(=O)O)cc1 | -0.377 | 0.424 | 0.0406 | 1.16 | 1.34 | 1.74 | 1.28 | -0.0646 (inactive) | 0.336 | 0.132 |
| C=CC[C@@]1(C(=O)NCc2ccccc2)N=C(c2ccc(OCCCO)cc2)O[C@@H]1c1ccccc1N=[N+]=[N-] | 0.127 | 0.852 | 0.071 | 0.942 | 1.44 | 1.74 | 1.27 | 0.206 (inactive) | 1.31 | 0.111 |
| Cc1ccc(S[C@]2(C(=O)NCCN3CCOCC3)CC(=O)N(Cc3ccccc3Cl)[C@@H]2c2ccc(CO)cc2)cc1 | 0.268 | -0.159 | -0.0083 | 0.701 | -0.32 | 0.956 | 1.15 | -0.0709 (inactive) | -0.0909 | -0.0994 |
| O=C1NC(=O)C2C1C=CC(C(O)c1cccc3ccccc13)N2Nc1ccccn1 (stereo not given) | -0.0559 | 0.143 | -0.0281 | 0.357 | 1.19 | 0.961 | 0.39 | 0.661 (inactive) | 0.125 | -0.242 |
| CN1C(=O)C2C=CC(C(O)C3=C[C@H]4C[C@@H](C3)C4(C)C)N(Nc3ccccc3)C2C1=O (stereo not given in full) | 1.23 | 0.329 | -0.0454 | 0.677 | 1.49 | 0.986 | 1.02 | 0.175 (inactive) | 1.23 | 0.064 |
| CN1C(=O)C2C=CC(C(O)c3ccccc3)N(Nc3ccccc3)C2C1=O (stereo not given) | 0.527 | -0.214 | 0.0444 | -1.06 | -0.0125 | 0.151 | 0.547 | 0.527 (inactive) | 0.261 | -0.301 |
| [N-]=[N+]=Nc1ccccc1C[C@@]1(C(=O)NCCN2CCOCC2)N=C(c2ccc(OCCCO)cc2)O[C@@H]1c1ccccc1 | 0.234 | 0.205 | 0.146 | 0.409 | 1.59 | 1.6 | 1.24 | -1.23 (inactive) | 1.01 | -0.286 |
| CCOC(=O)C[C@H]1[C@H](OC(=O)c2cc3ccccc3oc2=O)[C@@H](NC(=O)C2CCCCC2)c2cc(OCCCO)ccc2N1C(=O)c1ccccc1 | -0.565 | 0.0071 | -0.121 | 0.642 | 1.29 | 0.0246 | 0.863 | 0.0161 (inactive) | 0.564 | -0.0618 |
| NCCCCCNC(=O)[C@@H]1C[C@@H]2C(=O)N[C@@H](Cc3ccccc3)C(=O)N2[C@@H]1c1cccc(OCCO)c1 | 0.185 | 0.291 | -0.107 | 0.106 | 0.514 | 1.32 | 1.08 | 1.39 (inactive) | -0.122 | -0.0645 |
| C=CCNC(=O)[C@@H]1[C@H]2C(=O)O[C@H](c3ccccc3)[C@H](c3ccccc3)N2[C@H](c2ccc(OCCO)cc2)[C@@]12C(=O)Nc1ccc(C#CCCO)cc12 | 0.604 | 0.727 | 0.162 | 0.944 | 1.05 | 0.853 | 1.25 | 0.806 (inactive) | 0.804 | -0.138 |
| CC[C@@H]1C=C(C(=O)O)[C@H](c2ccco2)N1S(=O)(=O)c1ccc(C)cc1 | 0.001 | 0.0518 | -0.0141 | -0.214 | -0.974 | 0.179 | 0.504 | 0.0623 (inactive) | 0.545 | -0.0391 |
| C=CC[C@]1(C(=O)NCCCOC)N=C(c2ccc(OCCCO)cc2)O[C@H]1c1ccccc1N=[N+]=[N-] | 0.149 | -0.0693 | 0.119 | 0.751 | 1.39 | 0.94 | 0.989 | 0.665 (inactive) | 1.18 | -0.192 |
| COCCOC(=O)N1C(=O)[C@@]2(c3cc(C#Cc4ccc(OC)cc4)ccc31)[C@H](C(N)=O)[C@H]1C(=O)O[C@H](c3ccccc3)[C@H](c3ccccc3)N1[C@@H]2c1ccccc1OCCO | 0.214 | 2.16 | 0.0918 | 1.11 | 1.53 | 1.64 | 1.27 | -1.26 (inactive) | 0.433 | 0.0431 |
| COc1ccc(C(=O)Nc2ccc(CN3C(=O)[C@@]4(O[C@@H](CC(=O)N5CCC[C@H]5CO)[C@H]([Si](C)(C)c5ccc(OC)cc5)[C@H]4C)c4ccccc43)cc2)cc1 | -0.172 | 0.195 | -0.0202 | 0.577 | 1.47 | 1.3 | 1.16 | -4.05 (inactive) | 0.543 | 0.176 |
| C=C(CCCC)C(=O)CC[C@H](OC(=O)c1cccnc1)c1ccccc1OCCO | 0.453 | 0.657 | -0.0573 | 0.726 | -0.261 | -0.113 | 0.22 | 1.28 (inactive) | 0.0241 | 0.0505 |
| O=C(NCC(F)(F)F)[C@@H]1c2ccccc2C(=O)N(C2CCCCC2)[C@H]1c1ccc(CO)cc1 | -0.176 | -0.527 | -0.116 | 0.0931 | 0.154 | 1.61 | 0.611 | -1.46 (inactive) | 0.249 | 0.0505 |
| O=C1c2ccccc2[C@](Cc2ccccc2I)(C(=O)NC2CC2)[C@H](c2ccc(CO)cc2)N1Cc1ccccc1 | 0.16 | -0.211 | -0.0335 | 0.483 | 0.543 | 0.458 | 0.774 | -3.11 (inactive) | -0.364 | -0.0994 |
